# Results: PubChem BioAssay AID588475 (Sanford-Burnham Center for Chemical Genomics, 2011)
# In all, about 350,000 compounds went through this assay and about 2,100 (0.6%) were called active.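 Rule for the calls: active = inhibition of the ligand-induced calcium signal above about 50% at the single tested concentration (limit read from the data); inactive = the rest.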 For the sample, actives were picked, then their nearest neighbours and some compounds at random.
# Experiment: blockers of CRF-evoked CRF-R2/CRF-BP calcium response – cell-based, HEK293, calcium dye fluorescence, uHTS, primary screen (AID 588475)
# Details: CRF-induced calcium fluorescence, at 11.8 µM, active compounds read high
row,Compound,inhibition
1,CCOCC(=O)Nc1ncc(S(=O)(=O)c2ccc([N+](=O)[O-])cc2)s1,-6.17% (inactive)
2,CCOC(=O)c1nnn(-c2nonc2-n2cccc2)c1CN1CCC(C(=O)OCC)CC1,17.9% (inactive)
3,COc1cc(CC(=O)NCc2cccs2)cc(OC)c1OC,63.8% (active)
4,Cc1ccccc1Nc1scc(-c2ccc(Br)cc2)[n+]1-c1ccccc1C,56.5% (active)
5,O=C1CC2(CCCC2)C(=O)N1CN1CCN(S(=O)(=O)c2ccc(F)cc2F)CC1,6.17% (inactive)
6,COc1cc(/C=C(/NC(=O)c2ccc(Cl)cc2Cl)C(=O)O)cc(OC)c1OC,-5.5% (inactive)
7,O=[N+]([O-])c1ccc(NS(=O)(=O)c2ccccc2)c(Cl)c1,55.9% (active)
8,FC(F)(F)c1cc(-c2ccco2)nc(NCc2ccc(Cl)cc2)n1,-24.6% (inactive)
9,CC1(C)CC(=O)C(N=Nc2c(F)cccc2F)=C(O)C1,14.8% (inactive)
10,Cc1ccc(NS(=O)(=O)c2ccc(N/N=C/c3ccccc3OCC(=O)O)c([N+](=O)[O-])c2)c(C)c1,63.5% (active)
11,CCc1cc(=O)oc2c(C)c(OCC(=O)N3CC[C@@]4(O)CCCC[C@H]4C3)ccc12,-9.77% (inactive)
12,CN1CCN(C2=NCCO2)CC1,0.22% (inactive)
13,COc1ccc(Cl)cc1NC(=O)CNc1ccccc1F,61.7% (active)
14,Cc1nc(C)c2c(c1C(F)(F)F)-c1ccccc1C2(F)F,-1.72% (inactive)
15,CC(O)c1ccc(OCCN(C)c2ccccn2)cc1 (configuration not stated),-5.71% (inactive)
16,CCOP(=O)(OCC)C(Nc1cccc(C)c1)c1ccc(F)cc1 (configuration not stated),-6.82% (inactive)
17,COc1ccc(CCn2c(NN=C3CCCC3)nc3c2c(=O)[nH]c(=O)n3C)cc1,-0.67% (inactive)
18,Cc1ccc(C(=O)Nc2ccccc2C(=O)NC2CCCCC2)cc1S(=O)(=O)N1CCOCC1,72.2% (active)
19,CSc1nnc(-c2ccc(C(F)(F)F)cn2)o1,4.97% (inactive)

row,Compound,inhibition
1,COC(=O)C1=CN(Cc2ccc(OC)cc2)C=C(C(=O)OC)C1c1ccc(O)c(OC)c1,-26.4% (inactive)
2,N#Cc1ccc(-c2ccc(Cl)cc2)nc1Oc1ccc(F)cc1,-14% (inactive)
3,c1ccc(CCN2CN=C(Nc3nc4ccccc4o3)NC2)cc1,13.5% (inactive)
4,O=C(O)CC/C(=C\c1cc2c(cc1Br)OCO2)c1nc2ccccc2s1,8.13% (inactive)
5,Cc1nn(C(=O)c2ccoc2C)c(N)c1-c1ccccc1,4.6% (inactive)
6,CCCc1nc2c(C)cc(-c3nc4ccccc4n3C)cc2n1Cc1ccc(-c2ccccc2C(=O)O)cc1,17.1% (inactive)
7,O=C(NCC(=O)N(c1ccccc1)C(C(=O)NCC1CCCO1)c1ccccc1)c1cccs1 (configuration not stated),-1.33% (inactive)
8,Cc1ccc(S(=O)(=O)c2c[nH]c3ccc(C)cc3c2=O)cc1,-6.79% (inactive)
9,COc1ccc(NC(=O)C2=C(C)NC(=O)NC2c2ccccc2[N+](=O)[O-])cc1 (configuration not stated),-10% (inactive)
10,COc1ccc(C(=O)NC(=S)Nc2ccc(Cl)cn2)cc1OC,-25.3% (inactive)
11,Cc1cc([N+](=O)[O-])ccc1NS(=O)(=O)c1ccccc1,17.8% (inactive)
12,CN(C(=O)c1cccc(NC(=O)Cc2ccc([N+](=O)[O-])cc2)c1)C1CCC1,10.4% (inactive)
13,CCCCn1c(N)c(N(CC(C)C)C(=O)c2cccc(S(=O)(=O)N3CCN(C(C)=O)CC3)c2)c(=O)[nH]c1=O,8.7% (inactive)
14,Nc1ncnc2c1ncn2[C@@H]1O[C@H](CNS(=O)(=O)c2ccc(-c3ccno3)s2)[C@@H](O)[C@H]1O,3.06% (inactive)
15,Cc1ccc(NC(=O)Cn2sc3ccccc3c2=O)cc1,3.99% (inactive)
16,CC(=O)c1cccc(-n2nnnc2SCC(=O)NNC(=O)C2CCCCC2)c1,12.7% (inactive)
17,COCCNC(=O)c1ccc(-n2c(SCc3cccnc3)nc3ccccc3c2=O)cc1,-8.33% (inactive)
18,COc1ccc(C)cc1NC(=O)CSc1ccc(Cl)cc1,5.69% (inactive)
19,CC(C)(C)NC(=O)CN1CCC(NC(=O)C23CC4CC(CC(C4)C2)C3)CC1,-2.97% (inactive)

row,Compound,inhibition
1,CC1CCc2[nH]c3ccc(C(=O)N(C)CC(=O)Nc4cccc(F)c4)cc3c2C1 (configuration not stated),104% (active)
2,O=C(CSC1=Nc2ccccc2C2=NC(c3ccccc3)C(=O)N12)NCC1CCCO1 (configuration not stated),10.2% (inactive)
3,CC1CCN(C(=S)NC2CC3CCC2C3)CC1 (configuration not stated),18.3% (inactive)
4,CCc1nn(CCCC(=O)NCc2ccc(C)cc2)c(=O)c2cc3occc3n12,-4.08% (inactive)
5,CC(C)c1cc(C(=O)N(C)C2CCCN(Cc3ccccc3F)C2)n(C)n1 (configuration not stated),-12.1% (inactive)
6,CC1=CC(=C(C#N)c2nc3ccccc3s2)C=C(C)N1c1ccc(F)cc1F,-130% (inactive)
7,COC(=O)c1ccc(/C=C2/C(=O)Oc3ccccc32)cc1,1.02% (inactive)
8,CN(CCO)c1ccc(/C=N/Nc2nncc3ccccc23)cc1,13.7% (inactive)
9,COc1ccc(/C=C2\CCc3ccccc3C2=O)c(OC)c1OC,89.8% (active)
10,CCOc1ccc(NC(=O)COc2ccc(C(=O)N3CCC(C(N)=O)CC3)cc2OC)cc1,-31.7% (inactive)
11,COc1ccc(S(=O)(=O)N2CCc3ccccc32)cc1C(=O)Nc1cc(S(C)(=O)=O)ccc1Cl,2.64% (inactive)
12,CC(C)c1ccc2c(c1)c(SC(C)(C)C)c(CC(C)(C)C(=O)O)n2Cc1ccc(Cl)cc1,54.3% (active)
13,COc1ccc(C)cc1NC(=O)Nc1ccccc1SC,23.5% (inactive)
14,Cc1cc(OCCCC(=O)Nc2cc(S(=O)(=O)N3CCOCC3)ccc2N2CCOCC2)ccc1Cl,62.5% (active)
15,COC(=O)C(CC(=O)Nc1cc(C)ccc1C)Nc1ccccc1OC (configuration not stated),70.2% (active)
16,COc1cccc(NC(=S)NC(=O)c2c(Cl)c(C)nn2C)c1,-4.16% (inactive)
17,O=C(c1ccc(-n2cnnn2)cc1)N1CCN(C(c2ccccc2)c2ccccc2)CC1,14.7% (inactive)
18,CN1CCN(C(=O)c2cnn(-c3ccccc3)c2NC(=O)c2ccc([N+](=O)[O-])cc2)CC1,1.78% (inactive)
19,Cc1cc(C)c2nc3nc(C)cc(C)c3c(N)c2c1,90.7% (active)
